DRD3 agonist: activates the human D3 dopamine receptor. P35462. D3R DiscoveRx beta-arrestin cells, luminescence, 90 min. max activation, %. 410,000 tested, 0.58% active. AID 652048; in the data active means max activation above about 30%
Target sequence (P35462 whole entry, looked up): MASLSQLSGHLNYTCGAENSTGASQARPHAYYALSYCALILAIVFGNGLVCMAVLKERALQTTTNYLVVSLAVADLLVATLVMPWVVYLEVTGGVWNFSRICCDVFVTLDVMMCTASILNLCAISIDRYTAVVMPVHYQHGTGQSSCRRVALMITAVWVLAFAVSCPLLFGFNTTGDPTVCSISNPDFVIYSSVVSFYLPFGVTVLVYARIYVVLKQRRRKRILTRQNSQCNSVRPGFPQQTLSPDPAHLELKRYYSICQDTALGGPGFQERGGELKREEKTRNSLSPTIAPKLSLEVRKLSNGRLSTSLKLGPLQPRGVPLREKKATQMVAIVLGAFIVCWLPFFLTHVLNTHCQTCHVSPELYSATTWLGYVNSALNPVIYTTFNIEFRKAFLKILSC
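Cells at 1500/well, incubated overnight, then treated with pinned compounds (dopamine as control) for 90 min at 37 degrees C. DiscoveRx reagent added for 30 - 60 minutes at room temperature; luminescence read.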
D3 antag: D3 dopamine receptor (human) antagonism | 360,000 tested, 2.5% active | D3R cells, DiscoveRx beta-arrestin luminescence, antagonist mode; hits give low values | max response, negative = inhibition, % | P35462; in the data active means max response below about -50%; inconclusive means no clear call, values can overlap the other calls
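Cells expressing the human receptor were seeded at 1500 cells/well, incubated overnight at 37 degrees C in 5% CO2, then exposed to library compounds with dopamine controls for 90 minutes at 37 degrees C before luminescent detection.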
ClpP mod: qHTS Assay for Activators of ClpP; ATP-dependent Clp protease proteolytic subunit (Bacillus subtilis (strain 168)), P80244; purified B. subtilis ClpP, FRET peptide cleavage, 20 min; Potency, µM (highest dose often 57.5 µM); 340,000 tested, 1.9% active; AID 651965, 2013; active means well fitted falling curve with a large enough effect; inconclusive means small, poorly fitted or top-dose-only effect; inactive means no such curve, though single readings can be large or run the other way; further: the source files actives as falling curves though it sought activators and does not explain the sign; nearly all actives have a fitted effect of over 65% in size
Target sequence (P80244 whole entry, looked up): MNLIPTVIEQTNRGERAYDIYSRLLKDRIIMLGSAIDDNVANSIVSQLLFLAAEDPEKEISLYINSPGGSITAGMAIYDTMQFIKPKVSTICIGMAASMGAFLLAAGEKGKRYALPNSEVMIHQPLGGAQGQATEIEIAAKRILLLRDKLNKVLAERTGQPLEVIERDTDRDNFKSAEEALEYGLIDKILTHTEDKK
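Buffer: 100 mM Tris/HCl pH8, 100 mM KCl, 0.05% low protease BSA, 2.5% glycerol, 0.01% Tween-20. ClpP 10 microg/mL final; 20 min RT; delta FRET normalized to ADEP and DMSO controls.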
DT40 TDP1 CPT: growth inhibition of DT40 Tdp1-/-;hTDP1 cells with camptothecin (screen for TDP1 inhibitors); Potency, µM (doses to about 46.2 µM), most hits filed as inhibitors; 420,000 tested, 12% active; chicken DT40 Tdp1-/-;hTDP1 cells + 20 nM CPT, ATP luminescence, 48 h; further: nearly all actives have a fitted effect of over 55% in size
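Chicken DT40 Tdp1-/- cells stably complemented with human TDP1 were seeded at 400 cells/well in medium containing 20 nM camptothecin, exposed to pin-transferred compounds, and grown at 37 °C for at least 48 hr. Viability was read as ATP luminescence.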
IL1B secr inh: inflammasome signaling inhibition, IL-1 beta readout; 360,000 tested, 4.7% active; activity change, % at 57.5 µM; THP-1 LPS/ATP IL-1B secretion, AlphaLISA, 16 h; hits give low values; in the data active means activity change below about -50%; inconclusive means mostly about -30% to -49%
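Secreted IL-1B measured by AlphaLISA bead assay after 16 h compound exposure of THP-1 cells; compounds (final up to 57.5 uM) added 1 h before LPS (250 ng/mL) and ATP (1.25 mM) stimulation; lower signal means less secretion.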
DT40 TDP1 no CPT: qHTS for Inhibitors of human tyrosyl-DNA phosphodiesterase 1 (TDP1): qHTS in cells in absence of CPT | DT40 Tdp1-/- hTDP1 cells, no CPT, ATP luminescence, 48 h | Potency, µM (titrated, usually from 46.2 µM), hits mostly inhibitors | 420,000 tested, 15% active; further: nearly all actives have a fitted effect of over 55% in size
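No-CPT arm: Tdp1-/-;hTDP1 DT40 cells (400/well) plus compounds, incubated ≥48 hr at 37 °C. Readout CellTiter-Glo luminescence.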
A number is an active result; i = inactive; ? = inconclusive; nt = not tested or not shown; ! = a repeat was not active; [ ] = dose if it differs, or a comment. A selection: hits, their analogues and other compounds. The true share with any hit is near 21%. Unless noted, the call rests on the fitted dose curve; in most records, active means well fitted inhibition curve with a large enough effect; inconclusive means small, poorly fitted or top-dose-only effect; inactive means flat fitted curve, though single readings scatter.

SMILES	DRD3 agonist	D3 antag	ClpP mod	DT40 TDP1 CPT	IL1B secr inh	DT40 TDP1 no CPT
COc1ccc(C)cc1N(C(=O)c1cccc(F)c1)c1nc2ccccc2s1	i	i	i	i	i	i
CCOc1ccc(C2/C(=C(\O)c3ccc4c(c3)OCCO4)C(=O)C(=O)N2Cc2cccnc2)cc1OCC (stereo not drawn)	i	i	nt	i	i	i
CS(=O)(=O)c1ccc(Nc2nc(C(N)c3ccccc3)cs2)cc1 (stereo not drawn)	i	i	i	?	i	?
Cc1ccc2nc(C)cc(Nc3ccc([N+](=O)[O-])cc3)c2c1	i	?	nt	1µM	i	0.92µM
CCCC(=O)Nc1cc(OC)c(NC(=S)Nc2ccc(CC)cc2)cc1OC	i	i	nt	i	i	16µM
CCCCCCCCCCCCCCNCCO	i	nt	nt	?	nt	?
C#CC(C)(C)NC(=O)c1ccc(-c2ccccc2F)cc1	i	i	i	?	i	?
CCOC(=O)/C=C1\CC(C(=O)OCC)Oc2ccccc21 (stereo not drawn)	i	i	i	i	i	i
O=c1cc(-c2ccccc2)n2c(SCc3ccc(Br)cc3)nnc2[nH]1	i	nt	?	i	nt	i
Cc1csc(NC(=O)CSc2nc(C(C)C)nc3c2c(=O)n(C)c(=O)n3C)n1	i	i	i	10µM	i	4.6µM
CCOc1ccc(N2CC(NC(=O)CCc3ccccc3)CC2=O)cc1 (stereo not drawn)	i	nt	i	i	nt	i
Cc1cccc(NC(=S)N2CCN(Cc3ccccc3)CC2)c1C	i	i	i	i	i	?
CCc1ccc(S(=O)(=O)/N=C2/C=C(Sc3ncn[nH]3)C(=O)c3ccccc32)cc1	i	-80	i	0.65µM	-99	0.73µM
COc1cc2nc(N(CCCN(C)C)C(=O)c3ccc(C(=O)c4ccccc4)cc3)sc2cc1OC	i	i	i	?	-105.1	?
CC(C)C(NS(C)(=O)=O)c1nnc2n1CCN(Cc1ccnc3ccccc13)CC2 (stereo not drawn)	nt	nt	nt	?	nt	i
CCCCn1c(N)c(N(CCOC)C(=O)CN2C(=O)C3CCCCC3C2=O)c(=O)[nH]c1=O (stereo not drawn)	i	i	i	i	i	i
Clc1ccc(NC2(c3nnnn3C3CCCCC3)CCCCC2)cc1	i	i	i	18.4µM	i	20.6µM
CCC(C)Sc1cc(-c2nc3ccc(Cl)cn3c2NC2CCCCC2)ccc1OC (stereo not drawn)	i	i	?	16µM	-74!	15µM
CCOC(=O)[C@H]1[C@H]2COc3cc(OC)ccc3[C@@H]2N2C(=O)c3c(C)cc(C)cc3NC(=O)[C@@]12C	i	i	i	?	i	?
O=C1CC(=C(c2ccccc2)c2ccccc2)C(=O)N1CCCCN1CCN(c2cccc(Cl)c2)CC1	i	-52	i	15µM	?	18µM
Cc1nc(C)c(-c2nnc(-c3ccc(C(C)(C)C)cc3)o2)cc1C(=O)NN	i	i	?	?	i	23µM
COc1ccc(-c2c[n+]3c(n2-c2c(C)n(C)n(-c4ccccc4)c2=O)CCCCC3)cc1	i	i	nt	i	i	?
CCOC(=O)C1(C)CCCN(C(=O)c2ccccc2)C1 (stereo not drawn)	i	-61	i	?	i	i
CCOc1ccc(N2CC(NC(=O)c3ccco3)CC2=O)cc1 (stereo not drawn)	i	nt	i	i	nt	i
O=c1c(N2CCN(c3cccc(Cl)c3)CC2)csc2ccccc12	i	nt	i	?	nt	?
SMILES	DRD3 agonist	D3 antag	ClpP mod	DT40 TDP1 CPT	IL1B secr inh	DT40 TDP1 no CPT
CC(C)CCNC(=O)C(=O)Nc1c2c(nn1-c1ccc(Cl)cc1)CSC2	i	nt	i	25.9µM	nt	11.6µM
COc1ccccc1NC(=O)CSC1=Nc2ccccc2C2=NC(CCC(=O)NCc3ccco3)C(=O)N12 (stereo not drawn)	i	nt	i	15µM	nt	16µM
CCOC(=O)c1ccc(S(=O)(=O)N2CCN(CC(=O)NC(=O)NC3CCCCC3)CC2)cc1	i	i	i	i	-52	i
CC(C)C[C@H]1CNC(=S)N1CC1CCN(CCCC2CCCCC2)CC1	i	-100.7	i	18.4µM	-54.3	?
CC(C)[C@H](NC(=O)OCc1ccccc1)C(=O)OCc1cc(=O)oc2cc(O)ccc12	i	i	i	?	i	?
Cc1cccc(C)c1Nc1c(-c2ccccc2F)nc2cccc(C)n12	i	nt	31.6µM	10.3µM	nt	i
COc1ccc([C@H]2CC(=O)C=C(c3ccnc4ccc(Cl)cc34)C2)cc1	i	i	i	8.2µM	i	9.2µM
Cc1cccc2nc(C(=O)Nc3cccc(C(=O)NC4CC4)c3)cn12	i	i	i	13µM	i	?
Cc1noc(NS(=O)(=O)c2cccc3c(N(C)C)cccc23)c1C	nt	nt	nt	i	nt	i
CCC(C)(CC(=O)O)CC(=O)Nc1cc(C(F)(F)F)cc(C(F)(F)F)c1 (stereo not drawn)	32	i	i	i	i	i
Cc1ccc(SCc2nc(-c3ccc(C(=O)Nc4cc(C)ccc4C)cc3)oc2C)cc1	i	nt	?	8.2µM	nt	8.2µM
CCOC(=O)C1(CCCc2ccccc2)CCN(S(C)(=O)=O)CC1	i	i	nt	?	i	?
COc1cc2c(c(OC)c1)C(c1cccc(F)c1F)CC(=O)N2 (stereo not drawn)	i	nt	i	i	nt	i
O=C(CC1N=C2c3ccccc3N=C(SCc3ccc(Cl)cc3)N2C1=O)NC1CCCCC1 (stereo not drawn)	i	nt	i	?	nt	?
CCOc1cc(NC(=O)c2ccco2)c(OCC)cc1NC(=O)Cc1ccc(OC)c(OC)c1	i	i	i	?	i	8.2µM
CCCCCCCCCC(=O)O[C@H](CC(=O)O)C[N+](C)(C)C	nt	nt	nt	i	nt	i
Cc1cccc(C)c1N1C(=O)c2ccccc2NC(=O)C1C(=O)NCCc1ccccc1 (stereo not drawn)	i	i	i	i	i	i
Cc1ccc(NC(=O)CN2C(=O)C3CCCCN3C(=O)c3ccccc32)cc1 (stereo not drawn)	i	i	i	i	i	i
CCN(CC)C1CCN(C(=O)c2cnn(-c3nccc(-c4ccccc4OC)n3)c2-c2ccco2)C1 (stereo not drawn)	nt	nt	nt	i[9.04 µM]	nt	i
CCc1nc2ccc(C(=O)N3CCN(c4ccccc4)CC3)cn2c1N(C)CCC(C)C	i	i	i	?	i	21µM
COc1cc(CN2CCCCCC2)c([N+](=O)[O-])cc1OC	i	i	i	i	i	i
CCOc1ccccc1C(=O)Nn1c(C2CCC2)nc2ccccc2c1=O	i	i	i	9.2µM	i	23µM
CCCCCc1cc(=O)oc2c(C(CCN3CCCC(C)C3)c3ccc(OC)cc3)c(OC)cc(OC)c12 (stereo not drawn)	i	?	?	?	-54	23µM
O=C(c1cccc(F)c1F)N1CCOc2ccc(CN3CCN(Cc4ccccn4)CC3)cc2C1	nt	nt	nt	i	nt	i
CC(C)(C)c1ccc(C(=O)NC(=S)Nc2nc3c(s2)CCCC3)cc1	i	i	nt	26µM	?	29µM
CCOc1ccccc1Nc1nnc(SCc2nnc(-c3cc(OC)c(OC)c(OC)c3)o2)s1	i	i	31.6µM	?	?	13µM

Bioassay records (PubChem BioAssay)
